# Data reported in PubChem BioAssay (Tox21).
# A number with no mark means an inactive call. Active and inactive are the calls of the source. Calls come from the whole dose curve; as a rule, active = well fitted activation curve with a large enough effect in the repeat runs; inconclusive = weak or mixed curves; inactive = flat fitted curve, though single readings scatter.
# Assay: Caspase-3/7 induction in CHO-K1 cells by small molecules, qHTS assay (AID 1346980); note: nearly all actives have a fitted effect of over 15% in size
# Conditions: CHO-K1 caspase-3/7 induction, Caspase-Glo luminescence, 17 h; series mostly up to 92.4 µM
# Text: National Center for Advancing Translational Sciences [NCATS]
# NIH Chemical Genomics Center [NCGC]
# U.S. Environmental Protection Agency [EPA]
# National Institutes of Environmental Health Sciences [NIEHS]
# National Toxicology Program [NTP]
# Apoptosis is a process of programmed cell death and plays a central role in the development of multicellular organisms. It is a highly regulated process and induces cell death by activating caspases, which are the members of cysteine aspartic acid-specific protease (caspase) family. Caspases involved in apoptosis are classified by their mechanism of action as initiator caspases (caspase-2, -8, -9 and -10) and executioner caspases (caspase-3, -6, and -7). Inhibition of apoptosis results in number of cancers, autoimmune diseases, inflammatory diseases and viral infection. To identify small molecule compounds that induce apoptosis, a homogeneous, luminescent Caspase-Glo 3/7 assay was used. Wild type CHO-K1 cells were used to screen Tox21 libraries for identifying caspase-3/7 activity inducers.
# CHO-K1 cells were dispensed at 1,500 per well in 5uL of culture medium into white solid bottom 1536-well plates (Corning Life Sciences, Corning, NY) using a Multidrop Combi (Thermo Scientific, Waltham, MA) dispenser. The assay plates were incubated at 37 C and 5% CO2 for 5hr, and then 23nL of compounds dissolved in DMSO and positive control were transferred using a Pintool station (Wako, San Diego, CA). The assay plates were incubated at 37C and 5% CO2 for 17hr. For caspase-3/7 activity read, 4uL of Caspase-Glo 3/7 reagent (Promega Corporation, Madison, WI) was added to each well of the assay plates using Flying Reagent Dispenser (FRD, Aurora Discovery, San Diego, CA) and incubated the assay plates at room temperature for 30min. The luminescence signal was quantified using a ViewLux plate reader (Perkin Elmer, Shelton, CT).
# % is set by controls: 0 for no effect and ±100 for the full control effect.
SMILES,outcome,caspase-3/7 activation
C[C@]12CCC(=O)C=C1C=C[C@@H]1[C@@H]2CC[C@@]2(C)[C@H]1CC[C@@]21CCC(=O)O1,inactive,–
CCCC(=O)O[C@]1(C(=O)COC(=O)CC)CC[C@H]2[C@@H]3CCC4=CC(=O)CC[C@]4(C)[C@H]3[C@@H](O)C[C@@]21C,–,1.2% [at 19 µM]
CCOc1cc(N)c(Cl)cc1C(=O)NCC1CN(Cc2ccc(F)cc2)CCO1 (stereo not given),inactive,–
OCC1CC=CCC1 (stereo not given),inactive,–
Cc1oncc1C(=O)Nc1ccc(C(F)(F)F)cc1,inactive,–
CCCCCCCCCCCC[N+](C)(C)CCCS(=O)(=O)[O-],inactive,–
COCC(O)CO (stereo not given),inactive,–
CC(C)CCCC(=O)O,inactive,–
CCCCC(CC)C(=O)OCCOCCOCCOCCOC(=O)C(CC)CCCC (stereo not given),inactive,–
Cc1occc1C(=O)Nc1ccc(C(=O)N2CCC(F)(F)/C(=C\C(=O)N3CCC(N4CCCCC4)CC3)c3ccccc32)cc1,inactive,–
CCCCC(CC)COC(=O)COc1ccc(Cl)cc1C (stereo not given),inactive,–
CC(CCc1ccc2c(c1)OCO2)NN (stereo not given),inactive,–
CC(CCO)CCc1ccccc1 (stereo not given),inactive,–
CCCOc1ccc(S(=O)(=O)N2CCN(CC)CC2)cc1-c1nc2c(CC)n(Cc3ccccn3)nc2c(=O)[nH]1,inactive,–
CC(C)OCC1CO1 (stereo not given),inactive,–
CCOC(=O)c1ccccc1OC,inactive,–
Fc1c(F)c(F)c(Br)c(F)c1F,inactive,–
O=C(O)C(Cc1cc(I)c(O)c(I)c1)c1ccccc1 (stereo not given),inactive,–
N#C[C@@H]1C[C@@H]2C[C@@H]2N1C(=O)[C@@H](N)C12CC3CC(CC(O)(C3)C1)C2,inactive,–
CO[Si](C)(OC)OC,inactive,–

SMILES,outcome,caspase-3/7 activation
CC(C)(CCl)c1ccccc1,inactive,–
CC(=O)Oc1ccc2c(c1)CC[C@@H]1[C@@H]2CC[C@]2(C)[C@@H](O)CC[C@@H]12,inactive,–
CNCCCC1c2ccccc2C=Cc2ccccc21,inactive,–
Nc1ccc(Cl)cc1[N+](=O)[O-],inactive,–
O=C(O)Cc1ccc(-c2ccccc2)cc1,inactive,–
CC[C@H](NC(=O)c1cc(F)ccc1NS(=O)(=O)c1cccc2cccnc12)c1ccccc1,inactive,–
CCCCN(CCCC)C(=S)SSC(=S)N(CCCC)CCCC,inactive,–
C[N+]1(C)CCC(=C(c2ccccc2)c2ccccc2)CC1,inactive,–
CC(=N\O)/C(C)=N/O,inactive,–
CC(=O)CC(c1ccc([N+](=O)[O-])cc1)c1c(O)c2ccccc2oc1=O (stereo not given),inactive,–
CC1=NN(c2ccc(C(=O)O)cc2)C(=O)C1,inactive,–
CC(=O)Oc1ccc(C(=C2CCCCC2)c2ccc(OC(C)=O)cc2)cc1,inactive,–
CCCCC(=O)O[C@]1(C(=O)CO)[C@@H](C)C[C@H]2[C@@H]3CCC4=CC(=O)C=C[C@]4(C)[C@@]3(F)[C@@H](O)C[C@@]21C,inactive,–
Fc1ccccc1[C@@H](F)COC1CCC(Nc2ncnc3[nH]ncc23)CC1 (stereo not given in full),inactive,–
CC1=C(C=O)C(C)(C)CCC1,inactive,–
O=C(/C=C/c1ccccc1)OCCCc1ccccc1,inactive,–
O=C(CCCCCCCCC#CI)Oc1ccccc1,inactive,–
CC(C)CCCCCCOC(=O)CCCCC(=O)OCCCCCCC(C)C,inactive,–
CO[C@H]1C=CO[C@@]2(C)Oc3c(C)c(O)c4c(O)c(c5c(c4c3C2=O)=NC2(CCN(CC(C)C)CC2)N=5)NC(=O)/C(C)=C\C=C/[C@H](C)[C@H](O)[C@@H](C)[C@@H](O)[C@@H](C)[C@H](OC(C)=O)[C@@H]1C,inactive,–
COc1ccc([C@@H]2Sc3ccccc3NC(=O)[C@@H]2O)cc1,inactive,–
